Assay outcomes as filed in PubChem.
Rows were chosen to be rich in hits. Some 3% of all compounds tested hit in one or more screens of this group.
Tau fibril ThT: inhibitors of human tau fibril formation, thioflavin T binding | AID 1460 | 270,000 tested, 2.1% active | recombinant tau K18 P301L, heparin-induced fibrillization, ThT fluorescence | Potency, µM (highest dose often 57.4 µM), for the others: at the highest dose activity, negative = inhibition, most hits filed as inhibitors | P10636; further: nearly all actives have a fitted effect of over 55% in size
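Tau K18 P301L fragment (15 uM unlabeled plus 0.24 uM Alexa 594-labeled) in 100 mM sodium acetate pH 7 with compound, fibrillization induced by 20 uM heparin for 6 hr at 37 C. Thioflavin T (30 uM) added, fluorescence read after 1 hr (ex 450, em 510 nm).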
Tau FP inhib: inhibitors of human tau fibril formation | K18 P301L tau heparin fibrillization, Alexa594 FP, 6 h | Potency, µM (series often up to 57.7 µM), for the others: top-dose activity, negative = inhibition, hits mostly inhibitors | 280,000 tested, 0.39% active; further: nearly all actives have a fitted effect of over 55% in size
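Human K18 P301L fragment (15 uM unlabeled plus 0.24 uM Alexa 594-labeled) in 100 mM sodium acetate pH 7 with compound, aggregation induced by 20 uM heparin for 6 hr at 37 C. ThT (30 uM) added for 1 hr, then Alexa 594 FP read.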
Tau fluor cs: counter-screen for tau fibril formation inhibitors; tau K18 P301L (four-repeat tau fragment) Alexa594 fluorescence, heparin fibrillization; Potency, µM (doses to about 57.7 µM), for the others: top-dose activity change, negative = decrease; 280,000 tested, 0.93% active; AID 1463; further: nearly all actives have a fitted effect of over 55% in size
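Human K18 P301L tau (15 uM unlabeled plus 0.24 uM Alexa 594-labeled, final) in 100 mM sodium acetate pH 7 was mixed with compound and 20 uM heparin and incubated 6 hr at 37 C.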
TRb SRC2 PPI: TRbeta-SRC2 interaction inhibition | P10828 | TRbeta-SRC2 peptide binding, fluorescence polarization; receptor liganded with 1 µM T3 | Potency, µM (highest dose often 106 µM), without a hit: at the highest dose activity change, negative = inhibition, actives largely listed as inhibitors | 280,000 tested, 0.065% active | AID 1469;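 further: plate controls were bound peptide for no effect and peptide without receptor for full effect; nearly all actives have a fitted effect of over 50% in size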
Target sequence (P10828 whole entry, looked up): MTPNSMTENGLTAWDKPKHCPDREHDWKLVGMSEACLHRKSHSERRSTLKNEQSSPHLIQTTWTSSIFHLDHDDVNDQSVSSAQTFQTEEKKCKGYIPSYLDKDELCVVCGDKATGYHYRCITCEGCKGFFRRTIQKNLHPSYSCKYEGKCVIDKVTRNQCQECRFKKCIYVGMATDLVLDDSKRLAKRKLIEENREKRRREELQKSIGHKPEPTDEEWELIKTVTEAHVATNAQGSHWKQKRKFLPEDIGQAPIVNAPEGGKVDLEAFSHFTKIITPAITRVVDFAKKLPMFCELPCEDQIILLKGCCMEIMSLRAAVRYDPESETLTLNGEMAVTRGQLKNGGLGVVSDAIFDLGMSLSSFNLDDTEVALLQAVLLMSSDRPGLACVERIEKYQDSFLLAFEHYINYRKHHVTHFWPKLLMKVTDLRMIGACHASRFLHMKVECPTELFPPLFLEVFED
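Assay buffer: 20 mM Tris-HCl, 100 mM NaCl, 10% glycerol, 1 mM EDTA, 0.01% NP-40, 1 mM DTT, 1 uM T3, 5% DMSO; TRb LBD 0.6 uM, Texas Red SRC2 20 nM; FP after 5 hr.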
TexasRed fluor: counter-screen for TRb-SRC2 inhibitors: fluorescence interference | TRb/SRC2 Texas Red total fluorescence interference | AID 1479 | 280,000 tested, 0.29% active | Potency, µM (doses to about 106 µM), for inactives: top-dose fluorescence change, negative = quenching; active means well fitted curve in either direction with a large enough effect; inconclusive means small, poorly fitted or top-dose-only effect
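Flags fluorescent or light-absorbing compounds by total fluorescence, S + 2P, at 555 nm excitation and 632 nm emission. Mixture: 20 nM Texas Red SRC2 peptide, 0.6 uM human TRb LBD, 1 uM T3, 5% DMSO; compound exposure 5 h at ambient temperature.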
Starred values were filed as active, the others as inactive; u = inconclusive; x = no result given; [ ] = another dose, or the depositor's remark. Unless noted, the call rests on the fitted dose curve; in most records, active means well fitted curve in the direction sought with a large enough effect; inconclusive means small, poorly fitted or top-dose-only effect, or another doubt; inactive means no such curve, though single readings can be large; an effect the other way counts as inactive or inconclusive. Unless noted, on the % scale 0 is the no-effect control and ±100 the full control effect; potency means the concentration at half of the fitted maximal effect.

SMILES	Tau fibril ThT	Tau FP inhib	Tau fluor cs	TRb SRC2 PPI	TexasRed fluor
COCCNC(=O)CSc1nc(-c2ccc(F)cc2)[nH]c1-c1ccc(Cl)cc1	-13%	u	u	-7%	-4%
O=C(O)C(c1ccc(Cl)cc1)c1ccc(Cl)cc1	x	x	x	0%[201 µM]	-4%[201 µM]
Cc1nn(-c2ccccc2)c(Cl)c1/C=N/Nc1ccc(Cl)c(C(=O)O)c1	u	8%	-24%	-1%	-3%
COc1cccc(O)c1O	14µM*	25µM*	11µM*[quencher]	-5%	-2%
O=[N+]([O-])c1cc(C(F)(F)F)ccc1NCCc1c[nH]c2ccc(O)cc12	18µM*	0%	28µM*[quencher]	-4%	-1%
O=C(CCCn1c(=O)c2sccc2n(Cc2ccc(F)cc2Cl)c1=O)NCc1ccc2c(c1)OCO2	7%	-7%	-2%	0%	-32%
Oc1ccccc1/C=N/Nc1ccccc1	u	18%	25µM*[quencher]	-4%	-6%
O=C(O)c1cc(NN=Nc2ccc(Br)cc2)cc([N+](=O)[O-])c1	14µM*	1%	-28%	6%	1%
Cc1nc2c(C)cccc2cc1C(=O)N/N=C/c1ccc(C(=O)O)cc1	-7%	10%	6%	5%	6%
Cn1c(N=NC(=O)c2ccccc2)c(O)c2ccccc21	13µM*	-9%	u	2%	-7%
CCN1CCN(c2cc(C)c3cc(NC(=O)Cc4ccccc4OC)ccc3n2)CC1	-9%	u	-4%	0%	-1%
O=C(NCc1ccccc1)c1sc(=S)n2c1[nH]c(=O)c1ccccc12	14µM*	6%	u	4%	-11%
Cc1ccc(S(=O)(=O)Nc2nsc(N)n2)cc1	11µM*	18µM*	-23%	-22%	0%
CCOC(=O)c1c(NC(=O)c2cc(-c3ccc(Br)cc3)on2)sc(C)c1C	u	-6%	-13%	-8%	u
COc1cc(-c2nc(-c3ccccc3)c(-c3ccc(Br)cc3)[nH]2)cc(OC)c1O	u	4%	11µM*[quencher]	8%	-2%
CCOC(=O)c1cnc2ccc(C)cc2c1Nc1ccc(N2CCOCC2)cc1	28µM*	u	u	-11%	-5%
Oc1ccc(C=Nc2ccc3ncccc3c2)c(O)c1	6.3µM*	u	u	u	u
CCC(C)Sc1oc(-c2ccco2)nc1S(=O)(=O)c1ccc(Cl)cc1 (stereo unspecified)	-15%	-3%	u	-2%	2%
CCOc1ccc(/C=C/C(=O)Nc2ccc(C(N)=O)cc2)cc1OC	0%	-10%	-2%	-26%	1%
Cc1ccc(NC(=O)Cn2c(=O)n(-c3ccccc3)c(=O)c3ccc(C(=O)NCc4ccc5c(c4)OCO5)cc32)c(C)c1	3%	u	-9%	1%	0%
Cc1ccc(NC(=O)CSc2nccn2-c2ccccc2)cc1	5%	-2%	-8%	1%	-2%
CCC(=O)N1c2ccc(S(=O)(=O)N3CCC(C)CC3)cc2CC1C (stereo unspecified)	-5%	-7%	-14%	0%	-1%
S=C(Nc1ccc2nsnc2c1)NC1CCCCC1	28µM*	u	u	-11%	-5%
CCN(CC)C(=O)Oc1ccc(Cl)c2cccnc12	-4%	2%	-2%	-1%	-1%
O=C(Nc1ccc(N2CCCC2)c(Cl)c1)c1ccc([N+](=O)[O-])cc1	u	3%	u	0%	0%
Cc1ccc(/C=C\c2nccc3c2[nH]c2ccccc23)cc1	u	-15%	11µM*[quencher]	1%	-2%
COc1ccc(NC(=O)CSc2nc(-c3ccc(F)cc3)[nH]c2-c2ccc(C)cc2)cc1OC	u	-15%	3.5µM*[quencher]	0%	-1%
COc1ccc(-c2nc(SCC(=O)Nc3ccccc3)c(-c3ccc(F)cc3)[nH]2)cc1OC	u	u	7.1µM*[quencher]	2%	-1%
Cc1ccccc1OCCNc1cc(N2CCN(CCO)CC2)ccc1[N+](=O)[O-]	13µM*	-2%	u	-8%	-4%
CCC(=O)Nc1nc(CC(=O)Nc2ccccc2OC)cs1	-1%	-8%	1%	-6%	1%
